{"source": "PubChem BioAssay (NCI)", "note": "About 83,000 compounds went through this panel and 20% of them were active in at least one assay; those are over-represented in the sample as a whole.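 Interpretation: 100, growth as untreated; towards 0, rising growth inhibition; 0, no net growth; 0 to -100, cell death. Compounds scoring below 10 were considered active.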 Unmarked numbers belong to inactive results. Calls of active or inactive are those of the source.", "data": [{"system": "K-562 leukemia", "test": "NCI-60 one-dose screen, 48 h (100 = growth as untreated, 0 = no growth, -100 = all killed)", "settings": "10 µM unless noted", "values": [{"smiles": "CC(c1cc(Cl)ccc1O)c1cc(Cl)ccc1O", "growth": "28.7%"}, {"smiles": "COc1cc2c(cc1OCCCOc1ccc(-c3cc4ccccc4c4ccccc34)cc1)N=C[C@@H]1CCCN1C2=O", "growth": "10.5%"}, {"smiles": "COc1cc2c(cc1OCCCCCn1c(-c3ccc(OCc4ccccc4)cc3)nc3cc(N4CCOCC4)ccc31)N=C[C@@H]1CCCN1C2=O", "growth": "36.1%"}, {"smiles": "CSc1ccc2c(c1)N(CCC1CCCCN1C)c1ccccc1S2", "note": "(stereo unspecified)", "growth": "1.49% (active)"}, {"smiles": "O=C(CSc1nnc(Nc2ccccc2)s1)NCCc1ccc(F)cc1", "growth": "107%"}, {"smiles": "CCC(c1ccccc1)c1noc(CCN(CC)CC)n1", "note": "(stereo unspecified)", "growth": "65.1%"}, {"smiles": "Cn1c(=O)c2c(nc(Br)n2CCC(=O)Nc2ccc(F)cc2)n(C)c1=O", "growth": "97.5%"}, {"smiles": "CCC1=C(c2ccc(OC)cc2)C(C)Oc2cc(OC(C)=O)ccc21", "note": "(stereo unspecified)", "growth": "50.2%"}, {"smiles": "O=C1C2C3C=CC(O3)C2C(=O)N1Nc1ccccc1", "note": "(stereo unspecified)", "growth": "103%"}, {"smiles": "Cc1cc(C)n2nc(SCC(=O)Nc3sc4c(c3C(N)=O)CCC4)nc2n1", "growth": "119%"}, {"smiles": "COc1ccc(Nc2ccnc(NCCCNc3ccnc4cc(Cl)ccc34)n2)cc1", "growth": "-19.2% (active)"}, {"smiles": "Oc1[nH]c2ccccc2c1/C=c1/ccc2c(c1)N=C(c1cc(F)cc(F)c1)N=2", "growth": "12.8%"}, {"smiles": "CCC1=C(c2ccc(OC)cc2)C(C)(C)Oc2c1ccc(O)c2CN1CCCC1", "growth": "-24.9% (active)"}, {"smiles": "CN(C)c1ccc(/C=C(\\C#N)c2nc3ccccc3c(=O)[nH]2)cc1", "growth": "118%"}, {"smiles": "Cc1cccc(Cl)c1NC(=O)c1ccc2nc(NC(=O)NC3CC(C)(C)NC(C)(C)C3)sc2c1", "growth": "9.24% (active)"}, {"smiles": "CCC(=O)Nc1ccccc1C#C/C=C\\C#Cc1ccccc1C(F)(F)F", "growth": "43.4%"}, {"smiles": "Nc1ccc2c3c(cccc13)-c1ccccc1-2", "growth": "84.4%"}, {"smiles": "CC[C@]1(O)CC2CN(CCc3c([nH]c4ccccc34)[C@@](C(=O)OC)(c3cc4c(cc3OC)N(C)[C@H]3[C@@](O)(C(=O)OC)[C@H](OC(C)=O)[C@]5(CC)C=CCN6CC[C@]43[C@@H]65)C2)C1", "note": "(stereo partly specified)", "growth": "7.74% (active)"}, {"smiles": "COc1ccc(/C=N/NC(=O)c2ccc(S(C)(=O)=O)cc2)cc1OC", "growth": "80.9%"}, {"smiles": "C=CCCCCCCCCC(=O)[O][Sn]([CH2]CCC)([CH2]CCC)[CH2]CCC", "growth": "-16.8% (active)"}, {"smiles": "Cc1cc(CC(=O)O)n(C)c1C(=O)c1ccc(Cl)cc1", "growth": "103%"}, {"smiles": "Fc1ccc(-c2nnc(/C=C/c3cn(-c4ccccc4)nc3-c3ccccc3)o2)cc1", "growth": "107%"}, {"smiles": "COC(=O)[C@]12CC[C@@H](C)[C@H](C)[C@@H]1C1=CC[C@@H]3[C@@]4(C)C=C(O)C(=O)[C@@]5(C)COC(=C54)C[C@@]3(C)[C@]1(C)CC2", "growth": "-97.8% (active)"}, {"smiles": "Nc1ccc(S(=O)(=O)Nc2ncccn2)cc1", "growth": "104%"}, {"smiles": "CC1CC(C)/C(=N/NC(N)=O)C(C(O)CC2CCC(=O)NC2=O)C1", "note": "(stereo unspecified)", "growth": "40.8%"}, {"smiles": "O=C(/C=C/c1cc2ccccc2[nH]c1=O)c1ccc(Cl)cc1", "growth": "17.1%"}, {"smiles": "CSc1nc2c(c(=O)[nH]1)C(c1ccc(Cl)cc1)C1=C(N2)/C(=C/c2ccc(Cl)cc2)CNC1", "note": "(stereo unspecified)", "growth": "8.37% (active)"}, {"smiles": "ClC1=C(Cl)C(Cl)=C(Cl)C1=Cc1ccc(Cl)cc1", "growth": "-0.422% (active)"}, {"smiles": "O=C1C(Cl)=C(N=Nc2c(Cl)c(O)c3ccccc3c2O)C(=O)c2ccccc21", "growth": "37.1%"}, {"smiles": "N#Cc1cnc2cc(OC[C@H](O)CO)c(NC(=O)CC3CSSC3)cc2c1Nc1ccc(OCc2cccc(F)c2)c(Cl)c1", "growth": "-100% (active)"}, {"smiles": "CN(CC(=O)Nc1nc2ccccc2[nH]1)S(=O)(=O)c1ccc(Cl)cc1", "growth": "95.7%"}, {"smiles": "COC(=O)[C@]12CC[C@@H](C)[C@H](C)[C@@H]1C1=CC[C@@H]3[C@@]4(C)C[C@@H](OC(=O)c5ccco5)[C@H](O)[C@@](C)(CO)[C@@H]4[C@H](O)C[C@@]3(C)[C@]1(C)CC2", "growth": "-100% (active)"}, {"smiles": "Fc1ccc(-c2nc(Nc3ccc(-c4nc5ccccc5[nH]4)cc3)nc(N3CCOCC3)n2)cc1", "growth": "-100% (active)"}, {"smiles": "CO[C@H]1/C=C/O[C@@]2(C)Oc3c(C)c(O)c4c(O)c(c(/C=N/N5CCN(C)CC5)c(O)c4c3C2=O)NC(=O)/C(C)=C\\C=C\\C(C)[C@H](O)[C@@H](C)[C@@H](O)[C@@H](C)[C@@H](OC(C)=O)[C@@H]1C", "note": "(stereo partly specified)", "growth": "100%"}, {"smiles": "COc1ccc(-n2nnc(C(=O)O)c2-c2cc(OC)c(OC)c(OC)c2)cc1", "growth": "95.1%"}, {"smiles": "O=C(Nc1ccc(OCc2nnc(-c3ccccc3)o2)c(F)c1)Nc1ccc(Cl)c(C(F)(F)F)c1", "growth": "12.9%"}, {"smiles": "Cc1cc(C(C)(C)C)cc(C)c1CC1=NCCN1", "growth": "90.4%"}, {"smiles": "COc1ccc(-c2csc(NC(=O)c3cc(OC)c(OC)c(OC)c3)n2)cc1", "growth": "113%"}]}, {"system": "MALME-3M melanoma", "test": "NCI-60 one-dose screen, 48 h (100 = growth as untreated, 0 = no growth, -100 = all killed)", "settings": "10 µM unless noted", "values": [{"smiles": "CC(c1cc(Cl)ccc1O)c1cc(Cl)ccc1O", "growth": "16.5%"}, {"smiles": "COc1cc2c(cc1OCCCOc1ccc(-c3cc4ccccc4c4ccccc34)cc1)N=C[C@@H]1CCCN1C2=O", "growth": "-57.9% (active)"}, {"smiles": "COc1cc2c(cc1OCCCCCn1c(-c3ccc(OCc4ccccc4)cc3)nc3cc(N4CCOCC4)ccc31)N=C[C@@H]1CCCN1C2=O", "growth": "-29.7% (active)"}, {"smiles": "CSc1ccc2c(c1)N(CCC1CCCCN1C)c1ccccc1S2", "note": "(stereo unspecified)", "growth": "72.8%"}, {"smiles": "O=C(CSc1nnc(Nc2ccccc2)s1)NCCc1ccc(F)cc1", "growth": "97.4%"}, {"smiles": "CCC(c1ccccc1)c1noc(CCN(CC)CC)n1", "note": "(stereo unspecified)", "growth": "93.8%"}, {"smiles": "Cn1c(=O)c2c(nc(Br)n2CCC(=O)Nc2ccc(F)cc2)n(C)c1=O", "growth": "105%"}, {"smiles": "CCC1=C(c2ccc(OC)cc2)C(C)Oc2cc(OC(C)=O)ccc21", "note": "(stereo unspecified)", "growth": "98%"}, {"smiles": "O=C1C2C3C=CC(O3)C2C(=O)N1Nc1ccccc1", "note": "(stereo unspecified)", "growth": "120%"}, {"smiles": "Cc1cc(C)n2nc(SCC(=O)Nc3sc4c(c3C(N)=O)CCC4)nc2n1", "growth": "106%"}, {"smiles": "COc1ccc(Nc2ccnc(NCCCNc3ccnc4cc(Cl)ccc34)n2)cc1", "growth": "-81.5% (active)"}, {"smiles": "Oc1[nH]c2ccccc2c1/C=c1/ccc2c(c1)N=C(c1cc(F)cc(F)c1)N=2", "growth": "101%"}, {"smiles": "CCC1=C(c2ccc(OC)cc2)C(C)(C)Oc2c1ccc(O)c2CN1CCCC1", "growth": "-9.28% (active)"}, {"smiles": "CN(C)c1ccc(/C=C(\\C#N)c2nc3ccccc3c(=O)[nH]2)cc1", "growth": "75.8%"}, {"smiles": "Cc1cccc(Cl)c1NC(=O)c1ccc2nc(NC(=O)NC3CC(C)(C)NC(C)(C)C3)sc2c1", "growth": "82.2%"}, {"smiles": "CCC(=O)Nc1ccccc1C#C/C=C\\C#Cc1ccccc1C(F)(F)F", "growth": "54.4%"}, {"smiles": "Nc1ccc2c3c(cccc13)-c1ccccc1-2", "growth": "98.4%"}, {"smiles": "CC[C@]1(O)CC2CN(CCc3c([nH]c4ccccc34)[C@@](C(=O)OC)(c3cc4c(cc3OC)N(C)[C@H]3[C@@](O)(C(=O)OC)[C@H](OC(C)=O)[C@]5(CC)C=CCN6CC[C@]43[C@@H]65)C2)C1", "note": "(stereo partly specified)", "growth": "38.4%"}, {"smiles": "COc1ccc(/C=N/NC(=O)c2ccc(S(C)(=O)=O)cc2)cc1OC", "growth": "107%"}, {"smiles": "C=CCCCCCCCCC(=O)[O][Sn]([CH2]CCC)([CH2]CCC)[CH2]CCC", "growth": "-79.8% (active)"}, {"smiles": "Cc1cc(CC(=O)O)n(C)c1C(=O)c1ccc(Cl)cc1", "growth": "102%"}, {"smiles": "Fc1ccc(-c2nnc(/C=C/c3cn(-c4ccccc4)nc3-c3ccccc3)o2)cc1", "growth": "88.9%"}, {"smiles": "COC(=O)[C@]12CC[C@@H](C)[C@H](C)[C@@H]1C1=CC[C@@H]3[C@@]4(C)C=C(O)C(=O)[C@@]5(C)COC(=C54)C[C@@]3(C)[C@]1(C)CC2", "growth": "-59% (active)"}, {"smiles": "Nc1ccc(S(=O)(=O)Nc2ncccn2)cc1", "growth": "118%"}, {"smiles": "CC1CC(C)/C(=N/NC(N)=O)C(C(O)CC2CCC(=O)NC2=O)C1", "note": "(stereo unspecified)", "growth": "35.6%"}, {"smiles": "O=C(/C=C/c1cc2ccccc2[nH]c1=O)c1ccc(Cl)cc1", "growth": "46.4%"}, {"smiles": "CSc1nc2c(c(=O)[nH]1)C(c1ccc(Cl)cc1)C1=C(N2)/C(=C/c2ccc(Cl)cc2)CNC1", "note": "(stereo unspecified)", "growth": "91.9%"}, {"smiles": "ClC1=C(Cl)C(Cl)=C(Cl)C1=Cc1ccc(Cl)cc1", "growth": "-2.75% (active)"}, {"smiles": "O=C1C(Cl)=C(N=Nc2c(Cl)c(O)c3ccccc3c2O)C(=O)c2ccccc21", "growth": "43.1%"}, {"smiles": "N#Cc1cnc2cc(OC[C@H](O)CO)c(NC(=O)CC3CSSC3)cc2c1Nc1ccc(OCc2cccc(F)c2)c(Cl)c1", "growth": "-67% (active)"}, {"smiles": "CN(CC(=O)Nc1nc2ccccc2[nH]1)S(=O)(=O)c1ccc(Cl)cc1", "growth": "100%"}, {"smiles": "COC(=O)[C@]12CC[C@@H](C)[C@H](C)[C@@H]1C1=CC[C@@H]3[C@@]4(C)C[C@@H](OC(=O)c5ccco5)[C@H](O)[C@@](C)(CO)[C@@H]4[C@H](O)C[C@@]3(C)[C@]1(C)CC2", "growth": "-73.4% (active)"}, {"smiles": "Fc1ccc(-c2nc(Nc3ccc(-c4nc5ccccc5[nH]4)cc3)nc(N3CCOCC3)n2)cc1", "growth": "-73.4% (active)"}, {"smiles": "CO[C@H]1/C=C/O[C@@]2(C)Oc3c(C)c(O)c4c(O)c(c(/C=N/N5CCN(C)CC5)c(O)c4c3C2=O)NC(=O)/C(C)=C\\C=C\\C(C)[C@H](O)[C@@H](C)[C@@H](O)[C@@H](C)[C@@H](OC(C)=O)[C@@H]1C", "note": "(stereo partly specified)", "growth": "105%"}, {"smiles": "COc1ccc(-n2nnc(C(=O)O)c2-c2cc(OC)c(OC)c(OC)c2)cc1", "growth": "112%"}, {"smiles": "O=C(Nc1ccc(OCc2nnc(-c3ccccc3)o2)c(F)c1)Nc1ccc(Cl)c(C(F)(F)F)c1", "growth": "8.78% (active)"}, {"smiles": "Cc1cc(C(C)(C)C)cc(C)c1CC1=NCCN1", "growth": "99.2%"}, {"smiles": "COc1ccc(-c2csc(NC(=O)c3cc(OC)c(OC)c(OC)c3)n2)cc1", "growth": "96.2%"}]}]}
